Screening results: PubChem BioAssay, National Center for Advancing Translational Sciences (NCATS)
Sampled rows, rich in hits. Any-hit rate of the full collection: about 18%.
TDP1 inh = blocks human tyrosyl-DNA phosphodiesterase 1 | Q9NUW8 | recombinant TDP1, AlphaScreen DNA substrate cleavage | Potency, µM (doses to about 130 µM), for inactives: at the top dose activity change, negative = inhibition, actives largely listed as inhibitors | 350,000 tested, 0.28% active | AID 485290; also: potency is read from the fitted curve at half-maximal effect; nearly all actives have a fitted effect of over 40% in size
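Compounds were preincubated with Tdp1 (1 nM final) for 15 min at room temperature before substrate (15 nM final) started a 5 min reaction; beads (10 ug/ml final) were then added for 10 min before AlphaScreen detection.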
DT40 TDP1 no CPT = qHTS for Inhibitors of human tyrosyl-DNA phosphodiesterase 1 (TDP1): qHTS in cells in absence of CPT. 420,000 tested, 15% active. Potency, µM (titrated, usually from 46.2 µM), without a hit: top-dose activity change, negative = growth inhibition, usual class: inhibitors. AID 686978, 2013. DT40 Tdp1-/- hTDP1 cells, no CPT, ATP luminescence, 48 h; also: potency is read from the fitted curve at half-maximal effect; nearly all actives have a fitted effect of over 55% in size
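Growth of hTDP1-complemented DT40 Tdp1-knockout cells is measured by ATP luminescence after at least 48 hr compound exposure at 37 °C, with DMSO substituting for the 20 nM CPT used in the parallel screen.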
Six1-Eya2 inh = inhibitors of human Six1/Eya2 interaction; 360,000 tested, 0.56% active; activity change, % (concentration not given with the values); AlphaScreen GST-Six1/His-Eya2 binding, biochemical; hits give low values; Q15475+O00167; in the data active = activity change below about -65%; inconclusive = mostly about -30% to -63%
Target sequence (O00167 whole entry, looked up): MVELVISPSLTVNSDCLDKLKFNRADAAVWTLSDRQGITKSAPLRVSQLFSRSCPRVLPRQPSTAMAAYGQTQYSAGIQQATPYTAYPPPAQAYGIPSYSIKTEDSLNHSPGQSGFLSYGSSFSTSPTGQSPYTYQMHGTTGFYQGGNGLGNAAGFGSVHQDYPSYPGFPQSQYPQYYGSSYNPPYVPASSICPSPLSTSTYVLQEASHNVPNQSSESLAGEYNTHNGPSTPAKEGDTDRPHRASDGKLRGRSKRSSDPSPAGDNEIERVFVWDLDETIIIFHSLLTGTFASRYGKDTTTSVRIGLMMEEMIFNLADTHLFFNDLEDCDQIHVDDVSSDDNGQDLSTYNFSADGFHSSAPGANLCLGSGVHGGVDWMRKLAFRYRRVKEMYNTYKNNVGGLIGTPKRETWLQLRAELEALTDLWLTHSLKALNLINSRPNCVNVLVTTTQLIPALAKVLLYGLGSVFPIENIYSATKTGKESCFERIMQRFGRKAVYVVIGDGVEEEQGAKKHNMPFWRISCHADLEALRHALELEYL
Target sequence (Q15475 whole entry, looked up): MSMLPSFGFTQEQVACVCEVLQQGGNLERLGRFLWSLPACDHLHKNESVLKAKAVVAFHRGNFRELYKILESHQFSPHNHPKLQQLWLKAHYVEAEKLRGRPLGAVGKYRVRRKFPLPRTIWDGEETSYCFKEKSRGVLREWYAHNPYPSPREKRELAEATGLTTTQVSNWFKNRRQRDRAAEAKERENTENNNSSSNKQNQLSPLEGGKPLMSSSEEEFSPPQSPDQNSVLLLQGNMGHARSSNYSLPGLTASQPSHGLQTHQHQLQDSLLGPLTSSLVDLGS
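Six1/Eya2 binding was read as AlphaScreen signal after compounds were pinned into GST-Six1 plus His-tagged Eya2 (5X stock 250/500 nM) in pH 8.0 Tris/NaCl/TCEP buffer, beads added, then incubated 1 h, 37 C, dark.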
CtBP-E1A blk = inhibitors of CtBP/E1A interaction. AlphaScreen GST-E1A/His-CtBP binding, 1536-well; hits give low values. 340,000 tested, 0.49% active. activity change, % (test concentration not listed); in the data active = activity change below about -65%; inconclusive = mostly about -30% to -63%
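Homogeneous bead-based format: GST-tagged E1A captured on glutathione donor beads, His-tagged CtBP on nickel acceptor beads; compounds precede bead addition by 2 h at 37 °C.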
TDP1 cell CPT = DT40-hTDP1 cell growth loss with CPT; chicken DT40 Tdp1-/-;hTDP1 cells + 20 nM CPT, ATP luminescence, 48 h; Potency, µM (highest dose often 46.2 µM), inactives show at the highest dose activity change, negative = growth inhibition, usual class: inhibitors; 420,000 tested, 12% active; also: potency is read from the fitted curve at half-maximal effect; nearly all actives have a fitted effect of over 55% in size
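Chicken DT40 Tdp1-/- cells complemented with human TDP1, 400 cells/well, exposed to compounds plus 20 nM camptothecin for at least 48 h at 37 C; viability read as ATP content by CellTiter-Glo luminescence.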
IL-1B inflam inh = inhibitors of inflammasome signaling (IL-1 beta secretion) | activity change, % at 57.5 µM | 360,000 tested, 4.7% active | THP-1 LPS/ATP IL-1B secretion, AlphaLISA, 16 h; hits give low values; in the data active = activity change below about -50%; inconclusive = mostly about -30% to -49%
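THP-1 cells pretreated 1 hr with compounds (up to 57.5 uM final), then stimulated with LPS (250 ng/mL final) plus ATP (1.25 mM final); secreted IL-1B measured by AlphaLISA after 16 hr, decreased signal indicating inhibition.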
Starred values were filed as active, the others as inactive; ? = inconclusive; . = no result shown; ! = not confirmed by another sample; [ ] = dose if it differs, or a comment. Unless noted, calls follow the shape of the dose curve; as a rule, active = well fitted curve in the direction sought with a large enough effect; inconclusive = small, poorly fitted or top-dose-only effect, or another doubt; inactive = no such curve, though single readings can be large; an effect the other way counts as inactive or inconclusive. % is scaled to controls: 0 for no effect and ±100 for the full control effect.

SMILES	TDP1 inh	DT40 TDP1 no CPT	Six1-Eya2 inh	CtBP-E1A blk	TDP1 cell CPT	IL-1B inflam inh
C#CC1(O)C=CC2C3CCC4=CC(=O)CCC4C3CCC21CC (centres undefined)	2%	?	4	5	?	-8
CCSc1cc(C2C(C#N)=C(N)Oc3n[nH]c(C)c32)c(C)o1 (centres undefined)	5%	16µM*	-3	3	?	-97*
CCOC(=O)c1ccc(N2C(=O)c3n[nH]c(-c4cccs4)c3C2c2ccc(C(C)(C)C)cc2)cc1 (centres undefined)	-5%	6.5µM*	.	.	16µM*	.
COc1ccccc1N1CCN(C(=O)c2cc3c(-c4ccccc4F)nn(C)c3s2)CC1	9%	6.5µM*	.	.	?	.
O=C(c1cc(C(=O)NCc2ccccc2)c(=O)n(Cc2ccccc2)c1)c1cc(Br)ccc1O	3%	26µM*	-7	-16	?	-1
O=C(c1cccs1)N1C2CCC1CC(O)(c1cccnc1)C2 (centres undefined)	1%	-12%	4	3	-7%	-3
C[C@@]12CCC3C(CCC4=CC(=O)CC[C@]43C)C1CCC2O (some centres undefined)	10%[56.1 µM]	16µM*	.	.	?	.
O=[N+]([O-])c1ccccc1-c1cc(-c2ccccc2)cc(-c2ccccc2)[n+]1Cc1ccccc1Cl	4%	0.73µM*	-17	-5	0.65µM*	0
CC(C)COC(=O)c1ccccc1C(=O)OCC(C)C	-10%	?	24	9	?	17
Cc1ccc(CN2CCCC(C(=O)c3sccc3C)C2)o1 (centres undefined)	3%	21µM*	-11	-26	3%	-10
CN(C)CCn1cnc2ccccc21	1%	25%	3	9	5%	17
CCC[CH2][Sn]([Cl])([Cl])[Cl]	4%	.	.	.	.	.
CCn1nc(-c2cccs2)nc2c(=O)n(C)c(=O)nc1-2	2%	1.2µM*	-13	-18	0.58µM*	-68*
CCn1nc(/C=C/c2ccccc2)nc2c(=O)n(C)c(=O)nc1-2	-3%	2.1µM*	-28	13	1.6µM*	-110*
CCCCC1(CCCC)C(=O)NC(=Nc2cccc(C)c2)NC1=O	6%	18µM*	-15	-3	16µM*	-56*
O=c1[nH]cc(F)c(=O)[nH]1	-4%	16µM*	7	-6	18µM*	19
c1ccc(CN2CCNCC2)nc1	.	10%	-25	-4	-7%	9
CC(C)(C)C(=O)Cn1c(NCCCl)nc2ccccc21	1%	?	10	4	6%	22
CCN1CCN(c2ccc(N)c(C)c2)CC1	2%	?	-22	-3	?	-10
Cc1ccc(CN2C3CCCC2CC(NC(=O)c2ccc(F)cc2)C3)cc1 (centres undefined)	2%	?	-7	-5	-9%	-16
CCCCn1c(O)c(C(CC)=NCc2cccnc2)c(=O)[nH]c1=O	2%	-17%	-2	0	-18%	28
C[C@]12CC[C@H](O)CC1=CCC1C2CC[C@]2(C)C(=O)[C@H](Br)CC12 (some centres undefined)	1%	?	-3	6	?	-106*
COc1ccc2c(c1)c(C(=O)CN1CCC3(CC1)OCCO3)c(C)n2Cc1ccccc1	3%	-27%	4	4	-10%	-8
CCOc1ccccc1N(CC(=O)NCCc1ccc(OC)cc1)S(=O)(=O)c1ccc(C)cc1	.	8.2µM*	-2	-3	10µM*	-19
CCOP(=O)(OCC)C(NC(=O)c1ccccc1)=C(Cl)Cl	1%	-3%	25	4	-28%	-25
SMILES	TDP1 inh	DT40 TDP1 no CPT	Six1-Eya2 inh	CtBP-E1A blk	TDP1 cell CPT	IL-1B inflam inh
COC(=O)[C@@H]1N=C(c2ccc(OC)cc2)O[C@]12C(=O)N(Cc1ccc(OC)cc1)c1ccccc12	.	?	-11	-21	18µM*	0
COC(=O)[C@@H](Cc1ccccc1)N(Cc1ccccc1)S(=O)(=O)N(Cc1ccccc1)[C@H](Cc1ccccc1)C(=O)OC	3%	10µM*!	-5	0	23µM*	6
CCn1cc(CN(C)S(=O)(=O)c2ccc3ccccc3c2)c(C)n1	0%	5.8µM*	-3	3	5.2µM*	8
C[C@@H]1CN([C@H](C)CO)C(=O)CCCn2nncc2CO[C@H]1CN(C)C(=O)Oc1ccc2ccccc2c1	.	-12%	5	4	-1%	-5
COc1ccc(-c2nc(SCC(=O)NC(C)CCc3ccccc3)n[nH]2)cc1 (centres undefined)	0%	12µM*	.	.	12µM*	.
C[C@@H]1O[C@@H](O[C@@H]2C=C3CCC4C(CC[C@]5(C)[C@@H](c6ccc(=O)oc6)CC[C@]45O)[C@@]3(C)CC2)[C@H](O)[C@H](O)[C@H]1O (some centres undefined)	.	0.015µM*	1	3	0.058µM*	-52*
O=c1cc(CN2CC=C(c3ccccc3)CC2)c2c(ccc3ccccc32)o1	3%	21µM*	0	-3	?	26
COc1cccc(C(c2nnnn2-c2c(C)cccc2C)N2CCC(n3c(=O)[nH]c4ccccc43)CC2)c1OC (centres undefined)	.	5.8µM*	-18	-15	5.8µM*	-84*
C=CCn1c(O)c(/C=C2/C=CC=N2)c(=O)[nH]c1=O	-4%	?	3	.	?	15
Cc1ccc(-c2nnc(Nc3ccc(O)cc3)c3ccccc23)cc1S(=O)(=O)N1CCOCC1	2%[2.28 µM]	16µM*	.	.	?	.
Cc1ccc(/C=N/n2c(-c3ccccc3)csc2=S)cc1	.	?	.	.	15µM*	.
CCOc1ccc(-n2c(O)c(C=NCCN3CCNCC3)c(=O)[nH]c2=O)cc1	0%	-6%	29	45	?	0
O=C(O)c1cccc(Cl)c1	6%	.	.	.	.	.
CCC1([N+](=O)[O-])COP(=O)(NCc2cccnc2)OC1 (centres undefined)	.	9%	7	7	1%	6
O=C(CCl)Nc1sccc1C(=O)c1ccccc1	.	?	5	-5	15µM*	-103*
CCOC(=O)C1C(=O)NC2(C)CC1c1cc(OC)ccc1O2 (centres undefined)	1%	-11%	4	8	-5%	-2
CN(C)c1ccc(/C=C2\C(=O)NC(=O)N(CCc3ccc(F)cc3)C2=O)cc1	-2%	2%	0	.	6%	6
S=P(c1ccccc1)(c1ccccc1)c1cnc2ccccn12	2%	.	.	.	.	.
CO/C=C(/C(=O)OC)c1ccccc1Oc1cc(Oc2ccccc2C#N)ncn1	.	0.22µM*	.	.	0.24µM*	.
